Assay results reported in article PMC11006913.

Columns and labels:
Assay in all cases: PBM; 200 nM protein, PBS
Settings in all cases: dsDNA, one strand shown
ALX1 [1] = molecular target: ALX1 (Homo sapiens, UniProt Q15699 118-204, L144V)
ALX1 [2] = molecular target: ALX1 (Homo sapiens, UniProt Q15699 118-204, L144R)
VAX1 [3] = molecular target: VAX1 (Homo sapiens, UniProt Q5SQQ9 86-172)
VAX1 [4] = molecular target: VAX1 (Homo sapiens, UniProt Q5SQQ9 86-172, T142I)
ALX1 [5] = molecular target: ALX1 (Homo sapiens, UniProt Q15699 118-204)
VAX1 [6] = molecular target: VAX1 (Homo sapiens, UniProt Q5SQQ9 86-172, K157R)
ALX3 [7] = molecular target: ALX3 (Homo sapiens, UniProt O95076 139-225, N203Q)
ALX3 [8] = molecular target: ALX3 (Homo sapiens, UniProt O95076 139-225)
ALX3 [9] = molecular target: ALX3 (Homo sapiens, UniProt O95076 139-225, L168Q)
ALX3 [10] = molecular target: ALX3 (Homo sapiens, UniProt O95076 139-225, L168V)
ALX3 [11] = molecular target: ALX3 (Homo sapiens, UniProt O95076 139-225, N203S)
MSX2 [12] = molecular target: MSX2 (Homo sapiens, UniProt P35548 130-214, R199I)
MSX2 [13] = molecular target: MSX2 (Homo sapiens, UniProt P35548 130-214)
MSX2 [14] = molecular target: MSX2 (Homo sapiens, UniProt P35548 130-214, F161Y)
NKX3-2 [15] = molecular target: NKX3-2 (Homo sapiens, UniProt P78367 192-278, P234S)
NKX3-2 [16] = molecular target: NKX3-2 (Homo sapiens, UniProt P78367 192-278)
HOXA4 = HOXA4 (Homo sapiens, UniProt Q00056 201-287, W262F)
Chain of HOXA4 (Q00056 201-287 W262F): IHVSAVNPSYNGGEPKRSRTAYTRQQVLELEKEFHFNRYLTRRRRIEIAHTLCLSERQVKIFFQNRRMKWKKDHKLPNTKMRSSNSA

Chain of VAX1 (Homo sapiens, UniProt Q5SQQ9 86-172, K157R) (Q5SQQ9 86-172 K157R): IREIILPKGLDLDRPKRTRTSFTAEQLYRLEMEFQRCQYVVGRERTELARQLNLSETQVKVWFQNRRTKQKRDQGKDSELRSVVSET
Chain of MSX2 (Homo sapiens, UniProt P35548 130-214) (P35548 130-214): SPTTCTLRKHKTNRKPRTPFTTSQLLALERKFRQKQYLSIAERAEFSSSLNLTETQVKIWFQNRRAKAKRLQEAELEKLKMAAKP
Chain of VAX1 (Homo sapiens, UniProt Q5SQQ9 86-172, T142I) (Q5SQQ9 86-172 T142I): as the sequence (Q5SQQ9 86-172 K157R) above, with T57I, R72K counted along it
Chain of ALX1 (Homo sapiens, UniProt Q15699 118-204, L144R) (Q15699 118-204 L144R): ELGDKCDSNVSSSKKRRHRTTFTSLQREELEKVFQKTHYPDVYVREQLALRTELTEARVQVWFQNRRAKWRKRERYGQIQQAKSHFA
Chain of MSX2 (Homo sapiens, UniProt P35548 130-214, F161Y) (P35548 130-214 F161Y): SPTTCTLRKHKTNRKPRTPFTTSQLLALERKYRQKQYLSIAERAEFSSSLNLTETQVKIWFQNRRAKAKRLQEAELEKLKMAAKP
Chain of ALX1 (Homo sapiens, UniProt Q15699 118-204, L144V) (Q15699 118-204 L144V): as the sequence (Q15699 118-204 L144R) above, with R27V counted along it
Chain of MSX2 (Homo sapiens, UniProt P35548 130-214, R199I) (P35548 130-214 R199I): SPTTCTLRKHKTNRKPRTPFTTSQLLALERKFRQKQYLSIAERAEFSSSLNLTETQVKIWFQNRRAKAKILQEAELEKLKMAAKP
Chain of ALX1 (Homo sapiens, UniProt Q15699 118-204) (Q15699 118-204): as the sequence (Q15699 118-204 L144R) above, with R27L counted along it
Chain of VAX1 (Homo sapiens, UniProt Q5SQQ9 86-172) (Q5SQQ9 86-172): as the sequence (Q5SQQ9 86-172 K157R) above, with R72K counted along it
Chain of ALX3 (Homo sapiens, UniProt O95076 139-225, N203Q) (O95076 139-225 N203Q): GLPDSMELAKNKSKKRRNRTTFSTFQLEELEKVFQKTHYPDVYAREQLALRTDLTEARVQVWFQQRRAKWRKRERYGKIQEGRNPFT
Chain of NKX3-2 (Homo sapiens, UniProt P78367 192-278, P234S) (P78367 192-278 P234S): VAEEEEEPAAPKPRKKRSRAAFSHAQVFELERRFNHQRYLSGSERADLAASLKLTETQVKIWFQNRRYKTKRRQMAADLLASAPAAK
Chain of ALX3 (Homo sapiens, UniProt O95076 139-225, L168Q) (O95076 139-225 L168Q): as the sequence (O95076 139-225 N203Q) above, with L30Q, Q65N counted along it
Chain of ALX3 (Homo sapiens, UniProt O95076 139-225) (O95076 139-225): as the sequence (O95076 139-225 N203Q) above, with Q65N counted along it
Chain of ALX3 (Homo sapiens, UniProt O95076 139-225, N203S) (O95076 139-225 N203S): as the sequence (O95076 139-225 N203Q) above, with Q65S counted along it
Chain of NKX3-2 (Homo sapiens, UniProt P78367 192-278) (P78367 192-278): as the sequence (P78367 192-278 P234S) above, with S43P counted along it
Chain of ALX3 (Homo sapiens, UniProt O95076 139-225, L168V) (O95076 139-225 L168V): as the sequence (O95076 139-225 N203Q) above, with L30V, Q65N counted along it

## AGGCCGGG
ALX1 [1]
  binding signal: 6.61 upbm affinity estimate (log intensity, higher = more binding, comparable within an allelic series)
ALX1 [2]
  binding signal: 6.52 upbm affinity estimate (log intensity, higher = more binding, comparable within an allelic series)
VAX1 [3]
  binding signal: 6.99 upbm affinity estimate (log intensity, higher = more binding, comparable within an allelic series)
VAX1 [4]
  binding signal: 7.01 upbm affinity estimate (log intensity, higher = more binding, comparable within an allelic series)
ALX1 [5]
  binding signal: 6.54 upbm affinity estimate (log intensity, higher = more binding, comparable within an allelic series)
VAX1 [6]
  binding signal: 7.01 upbm affinity estimate (log intensity, higher = more binding, comparable within an allelic series)

## AAATGGGA
ALX1 [1]
  binding signal: 8.33 upbm affinity estimate (log intensity, higher = more binding, comparable within an allelic series)
ALX1 [2]
  binding signal: 8.01 upbm affinity estimate (log intensity, higher = more binding, comparable within an allelic series)
ALX1 [5]
  binding signal: 8.46 upbm affinity estimate (log intensity, higher = more binding, comparable within an allelic series)

## CCGGGCCG
ALX1 [1]
  binding signal: 6.6 upbm affinity estimate (log intensity, higher = more binding, comparable within an allelic series)
ALX3 [7]
  binding signal: 7.72 upbm affinity estimate (log intensity, higher = more binding, comparable within an allelic series)
ALX1 [2]
  binding signal: 6.56 upbm affinity estimate (log intensity, higher = more binding, comparable within an allelic series)
ALX3 [8]
  binding signal: 7.76 upbm affinity estimate (log intensity, higher = more binding, comparable within an allelic series)
ALX3 [9]
  binding signal: 7.74 upbm affinity estimate (log intensity, higher = more binding, comparable within an allelic series)
ALX3 [10]
  binding signal: 7.65 upbm affinity estimate (log intensity, higher = more binding, comparable within an allelic series)
ALX1 [5]
  binding signal: 6.37 upbm affinity estimate (log intensity, higher = more binding, comparable within an allelic series)
ALX3 [11]
  binding signal: 7.67 upbm affinity estimate (log intensity, higher = more binding, comparable within an allelic series)

## ATTATAAC
ALX1 [1]
  binding signal: 10.3 upbm affinity estimate (log intensity, higher = more binding, comparable within an allelic series)
ALX3 [7]
  binding signal: 8.52 upbm affinity estimate (log intensity, higher = more binding, comparable within an allelic series)
ALX1 [2]
  binding signal: 9.95 upbm affinity estimate (log intensity, higher = more binding, comparable within an allelic series)
ALX1 [5]
  binding signal: 10.6 upbm affinity estimate (log intensity, higher = more binding, comparable within an allelic series)

## CAACGGAG
ALX1 [1]
  binding signal: 6.43 upbm affinity estimate (log intensity, higher = more binding, comparable within an allelic series)
ALX1 [2]
  binding signal: 6.49 upbm affinity estimate (log intensity, higher = more binding, comparable within an allelic series)
ALX1 [5]
  binding signal: 6.47 upbm affinity estimate (log intensity, higher = more binding, comparable within an allelic series)

## CACAGAGC
ALX1 [1]
  binding signal: 6.53 upbm affinity estimate (log intensity, higher = more binding, comparable within an allelic series)
ALX1 [2]
  binding signal: 6.53 upbm affinity estimate (log intensity, higher = more binding, comparable within an allelic series)
ALX1 [5]
  binding signal: 6.59 upbm affinity estimate (log intensity, higher = more binding, comparable within an allelic series)

## ACCCGCGT
ALX1 [1]
  binding signal: 6.47 upbm affinity estimate (log intensity, higher = more binding, comparable within an allelic series)
ALX1 [2]
  binding signal: 6.51 upbm affinity estimate (log intensity, higher = more binding, comparable within an allelic series)
ALX1 [5]
  binding signal: 6.45 upbm affinity estimate (log intensity, higher = more binding, comparable within an allelic series)

## GCGGAGCC
ALX1 [1]
  binding signal: 6.64 upbm affinity estimate (log intensity, higher = more binding, comparable within an allelic series)
ALX1 [2]
  binding signal: 6.35 upbm affinity estimate (log intensity, higher = more binding, comparable within an allelic series)
VAX1 [3]
  binding signal: 7.22 upbm affinity estimate (log intensity, higher = more binding, comparable within an allelic series)
VAX1 [4]
  binding signal: 7.36 upbm affinity estimate (log intensity, higher = more binding, comparable within an allelic series)
ALX1 [5]
  binding signal: 6.57 upbm affinity estimate (log intensity, higher = more binding, comparable within an allelic series)
VAX1 [6]
  binding signal: 7.24 upbm affinity estimate (log intensity, higher = more binding, comparable within an allelic series)

## AGGGGCCG
MSX2 [12]
  binding signal: 9.46 upbm affinity estimate (log intensity, higher = more binding, comparable within an allelic series)
MSX2 [13]
  binding signal: 9.56 upbm affinity estimate (log intensity, higher = more binding, comparable within an allelic series)
MSX2 [14]
  binding signal: 9.42 upbm affinity estimate (log intensity, higher = more binding, comparable within an allelic series)

## GCCAGGAC
MSX2 [12]
  binding signal: 9.69 upbm affinity estimate (log intensity, higher = more binding, comparable within an allelic series)
MSX2 [13]
  binding signal: 9.71 upbm affinity estimate (log intensity, higher = more binding, comparable within an allelic series)
MSX2 [14]
  binding signal: 9.76 upbm affinity estimate (log intensity, higher = more binding, comparable within an allelic series)

## AAACAATA
ALX1 [1]
  binding signal: 8.22 upbm affinity estimate (log intensity, higher = more binding, comparable within an allelic series)
ALX1 [2]
  binding signal: 8.34 upbm affinity estimate (log intensity, higher = more binding, comparable within an allelic series)
VAX1 [3]
  binding signal: 9.16 upbm affinity estimate (log intensity, higher = more binding, comparable within an allelic series)
VAX1 [4]
  binding signal: 8.8 upbm affinity estimate (log intensity, higher = more binding, comparable within an allelic series)
ALX1 [5]
  binding signal: 8.26 upbm affinity estimate (log intensity, higher = more binding, comparable within an allelic series)
VAX1 [6]
  binding signal: 8.82 upbm affinity estimate (log intensity, higher = more binding, comparable within an allelic series)

## AGGGGGAG
MSX2 [12]
  binding signal: 9.43 upbm affinity estimate (log intensity, higher = more binding, comparable within an allelic series)
MSX2 [13]
  binding signal: 9.52 upbm affinity estimate (log intensity, higher = more binding, comparable within an allelic series)
MSX2 [14]
  binding signal: 9.49 upbm affinity estimate (log intensity, higher = more binding, comparable within an allelic series)

## CCTGAGCC
MSX2 [12]
  binding signal: 9.54 upbm affinity estimate (log intensity, higher = more binding, comparable within an allelic series)
MSX2 [13]
  binding signal: 9.53 upbm affinity estimate (log intensity, higher = more binding, comparable within an allelic series)
MSX2 [14]
  binding signal: 9.53 upbm affinity estimate (log intensity, higher = more binding, comparable within an allelic series)

## CGCCGACC
MSX2 [12]
  binding signal: 9.46 upbm affinity estimate (log intensity, higher = more binding, comparable within an allelic series)
MSX2 [13]
  binding signal: 9.28 upbm affinity estimate (log intensity, higher = more binding, comparable within an allelic series)
MSX2 [14]
  binding signal: 9.4 upbm affinity estimate (log intensity, higher = more binding, comparable within an allelic series)
NKX3-2 [15]
  binding signal: 10.4 upbm affinity estimate (log intensity, higher = more binding, comparable within an allelic series)
NKX3-2 [16]
  binding signal: 10.4 upbm affinity estimate (log intensity, higher = more binding, comparable within an allelic series)

## AGCGCAGC
ALX1 [1]
  binding signal: 6.5 upbm affinity estimate (log intensity, higher = more binding, comparable within an allelic series)
ALX1 [2]
  binding signal: 6.49 upbm affinity estimate (log intensity, higher = more binding, comparable within an allelic series)
ALX1 [5]
  binding signal: 6.42 upbm affinity estimate (log intensity, higher = more binding, comparable within an allelic series)

## CGCCCACG
MSX2 [12]
  binding signal: 9.47 upbm affinity estimate (log intensity, higher = more binding, comparable within an allelic series)
MSX2 [13]
  binding signal: 9.54 upbm affinity estimate (log intensity, higher = more binding, comparable within an allelic series)
MSX2 [14]
  binding signal: 9.52 upbm affinity estimate (log intensity, higher = more binding, comparable within an allelic series)

## TAATCAAA
MSX2 [12]
  binding signal: 11.1 upbm affinity estimate (log intensity, higher = more binding, comparable within an allelic series)
MSX2 [13]
  binding signal: 12.4 upbm affinity estimate (log intensity, higher = more binding, comparable within an allelic series)
MSX2 [14]
  binding signal: 12.1 upbm affinity estimate (log intensity, higher = more binding, comparable within an allelic series)

## CCGACGCG
ALX1 [1]
  binding signal: 6.16 upbm affinity estimate (log intensity, higher = more binding, comparable within an allelic series)
ALX1 [2]
  binding signal: 6.27 upbm affinity estimate (log intensity, higher = more binding, comparable within an allelic series)
ALX1 [5]
  binding signal: 6.71 upbm affinity estimate (log intensity, higher = more binding, comparable within an allelic series)

## CAGGGCCA
MSX2 [12]
  binding signal: 9.52 upbm affinity estimate (log intensity, higher = more binding, comparable within an allelic series)
MSX2 [13]
  binding signal: 9.57 upbm affinity estimate (log intensity, higher = more binding, comparable within an allelic series)
MSX2 [14]
  binding signal: 9.56 upbm affinity estimate (log intensity, higher = more binding, comparable within an allelic series)

## CCACTGGC
MSX2 [12]
  binding signal: 9.65 upbm affinity estimate (log intensity, higher = more binding, comparable within an allelic series)
MSX2 [13]
  binding signal: 9.69 upbm affinity estimate (log intensity, higher = more binding, comparable within an allelic series)
MSX2 [14]
  binding signal: 9.68 upbm affinity estimate (log intensity, higher = more binding, comparable within an allelic series)

## AATATTTA
ALX1 [1]
  binding signal: 9.37 upbm affinity estimate (log intensity, higher = more binding, comparable within an allelic series)
ALX1 [2]
  binding signal: 9.47 upbm affinity estimate (log intensity, higher = more binding, comparable within an allelic series)
ALX1 [5]
  binding signal: 9.54 upbm affinity estimate (log intensity, higher = more binding, comparable within an allelic series)

## CTAATGAA
ALX1 [1]
  binding signal: 10.6 upbm affinity estimate (log intensity, higher = more binding, comparable within an allelic series)
ALX1 [2]
  binding signal: 10.2 upbm affinity estimate (log intensity, higher = more binding, comparable within an allelic series)
VAX1 [3]
  binding signal: 12.7 upbm affinity estimate (log intensity, higher = more binding, comparable within an allelic series)
VAX1 [4]
  binding signal: 12.4 upbm affinity estimate (log intensity, higher = more binding, comparable within an allelic series)
ALX1 [5]
  binding signal: 11.1 upbm affinity estimate (log intensity, higher = more binding, comparable within an allelic series)
HOXA4
  binding signal: 11.5 upbm affinity estimate (log intensity, higher = more binding, comparable within an allelic series)
VAX1 [6]
  binding signal: 12.4 upbm affinity estimate (log intensity, higher = more binding, comparable within an allelic series)

## GTCCAGAC
ALX1 [1]
  binding signal: 6.53 upbm affinity estimate (log intensity, higher = more binding, comparable within an allelic series)
ALX1 [2]
  binding signal: 6.49 upbm affinity estimate (log intensity, higher = more binding, comparable within an allelic series)
ALX1 [5]
  binding signal: 6.42 upbm affinity estimate (log intensity, higher = more binding, comparable within an allelic series)

## AAATATTT
MSX2 [12]
  binding signal: 10.7 upbm affinity estimate (log intensity, higher = more binding, comparable within an allelic series)
MSX2 [13]
  binding signal: 11.1 upbm affinity estimate (log intensity, higher = more binding, comparable within an allelic series)
MSX2 [14]
  binding signal: 11 upbm affinity estimate (log intensity, higher = more binding, comparable within an allelic series)

## CTGCTAGC
ALX1 [1]
  binding signal: 6.36 upbm affinity estimate (log intensity, higher = more binding, comparable within an allelic series)
ALX1 [2]
  binding signal: 6.39 upbm affinity estimate (log intensity, higher = more binding, comparable within an allelic series)
ALX1 [5]
  binding signal: 6.42 upbm affinity estimate (log intensity, higher = more binding, comparable within an allelic series)

## ATTTAGTA
ALX1 [1]
  binding signal: 9.39 upbm affinity estimate (log intensity, higher = more binding, comparable within an allelic series)
ALX1 [2]
  binding signal: 9.22 upbm affinity estimate (log intensity, higher = more binding, comparable within an allelic series)
ALX1 [5]
  binding signal: 9.79 upbm affinity estimate (log intensity, higher = more binding, comparable within an allelic series)

## AAGACAAT
ALX1 [1]
  binding signal: 8.75 upbm affinity estimate (log intensity, higher = more binding, comparable within an allelic series)
ALX1 [2]
  binding signal: 8.63 upbm affinity estimate (log intensity, higher = more binding, comparable within an allelic series)
ALX1 [5]
  binding signal: 8.96 upbm affinity estimate (log intensity, higher = more binding, comparable within an allelic series)
